The first experiment concerns the target SLC13A5. Briefly: pooled miR-30 sensor sort-seq; sequence = guide strand. The conditions noted are these: shRNA.
As for TTGACAGCCAAAAACACACAGA, the sensor-assay potency score (higher = more potent) was -0.786. TACTGGACACACACCTGCCTGG yielded a sensor-assay potency score (higher = more potent) of -0.809.

Sequence TTGCTGTCAGGAAACAACTCGT had a sensor-assay potency score (higher = more potent) of -0.663. Take TTGTCCACCAGCTCCAGGCCGG: the sensor-assay potency score (higher = more potent) was -0.842.

The target in a further experiment is SLC16A5. The experiment is described as above. The conditions noted are these: shRNA.
In turn, ATGTACACGCAGTAGCCTGTGT returned a sensor-assay potency score (higher = more potent) of -0.541. Sequence TTGCTTCCCAGGACCGTCTTTG displayed a sensor-assay potency score (higher = more potent) of -0.623.

For the sequence TTCTGCAGGGCGTAGAAGCTGC, the sensor-assay potency score (higher = more potent) was -0.98. On the same count and under the same terms, then TAGCTAAAGTTGTTGGTGGCGT, with -0.44; and TTGAGCAGGAGTGCCAGGCTGA, with -0.145.

As for TTCAGTGAAGAAGATGCCGATA, the sensor-assay potency score (higher = more potent) was -0.558.

Consider TAACAAAGTAACCTCCTACTTT, for which the sensor-assay potency score (higher = more potent) is 0.00812.

Regarding TTGGCCTGCAGTACCGCCTTTG, the sensor-assay potency score (higher = more potent) is -1.15.

Take TTGCAGTTCAGTGAAGAAGATG: the sensor-assay potency score (higher = more potent) was -1.64. The same measure, in the same setting: then TTGCTGGCCTGGAACTCCCATT, with -1.48; and TTGCTTGGCCTGCAGTACCGCC, with -1.47; and TAGAAAACATAGCTAAAGTTGT, with -0.585.

A further experiment addresses SLC17A2. The description is as above. The conditions noted are these: shRNA.
In the case of TTTTTTGCTCCAAATATCCCTG, the sensor-assay potency score (higher = more potent) is -0.408.

In turn, ATTAGATAGACCTTGCTGCTGA yielded a sensor-assay potency score (higher = more potent) of 0.973. As for TTTCGCACAGTGATCAATCTGA, the sensor-assay potency score (higher = more potent) was found to be 0.624. Same read-out and setting: then ATGAACAGAAATCTGGACCTTT, with 0.387; and TTATGGGGACAGCTCGTCCAGG, with -1.25; and AAATTGTACAGCTTGCAGCAGC, with -0.887. Take TATGTTAGGATGATGGTGCATA: the sensor-assay potency score (higher = more potent) was -0.486. The same measure, in the same setting: under TCATAAATCACTGTGAACCATA stands -0.911; under TCTGATGTTAACATGGAGCAGA, -0.539. On the same count and under the same terms, under TAAACTGACCTGTCCATGCCAT stands -0.0582.

The next experiment addresses SLC17A8. Described as above. The conditions noted are these: shRNA.
TTTACTTAGACTAACCACGTTG showed a sensor-assay potency score (higher = more potent) of -0.016. Still for that read-out and setting: under TTACTTAGACTAACCACGTTGG stands -0.0532.

With TACGGTGCTATTGTTGACCATT, the sensor-assay potency score (higher = more potent) was -0.977. Sequence TTTTCCATCAACATATACGGTG returned a sensor-assay potency score (higher = more potent) of -0.405. For TAAGACATCTTCTTTTTGGGAC, the sensor-assay potency score (higher = more potent) is 0.433. Same read-out and setting: then TATGAGGAACACATTCTGCCAT, with 0.122.

TTTCATTGTAGTATTTCTCTGT had a sensor-assay potency score (higher = more potent) of 0.732. Still for that read-out and setting: under TACAACGATTGTCATAACCATG stands -1.63; under TTTCCATCAACATATACGGTGC, -0.418; under TATATTATTGTGATTTCCCTGA, 0.059. Sequence ATGAGGAACACATTCTGCCATT yielded a sensor-assay potency score (higher = more potent) of -1.42. The same measure, in the same setting: under TAAATCTATAATTTTTTCCGTA stands -0.398.

Values taken from the OligoGym collection.
Note: reference of the scale not given here.
